# Measurements taken from the supplement of paper PMC6555819.
# How the values were obtained:
# Assay in all cases: PBM binding z-score (relative to random genomic background probes); higher = stronger binding; sequences stand for … in GC…GCGATTGACAGCGTAGAATGAAGG
# [1] = tested on: FXR:RXRa (NR concentration 270 nM, RXRa partner concentration 90 nM)
# In short: (§1)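 Ligand-free nuclear receptor dimers were bound for 1 h to custom Agilent 4×180K protein-binding microarrays. Detection used antibodies against each partner (one per run). Binding z-scores rest on regression-normalized fluorescence, with random background probes as the reference.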
# [2] = tested on: LXRa:RXRa (NR concentration 270 nM, RXRa partner concentration 90 nM)
# In short: as §1
# [3] = tested on: LXRa homodimer (NR concentration 270 nM)
# In short: as §1
# [4] = tested on: LXRb:RXRa (NR concentration 270 nM, RXRa partner concentration 90 nM)
# In short: as §1
# [5] = tested on: LXRb homodimer (NR concentration 270 nM)
# In short: as §1
# [6] = tested on: PPARa:RXRa (NR concentration 270 nM, RXRa partner concentration 90 nM)
# In short: as §1
# [7] = tested on: PPARg:RXRa (NR concentration 180 nM, RXRa partner concentration 90 nM)
# In short: as §1
# [8] = tested on: PPARg:RXRa 270nM:90nM, anti-RXR (NR concentration 270 nM, RXRa partner concentration 90 nM)
# In short: as §1
# [9] = tested on: PPARg:RXRa 30nM:10nM, anti-RXR (NR concentration 30 nM, RXRa partner concentration 10 nM)
# In short: as §1
# [10] = tested on: PPARg:RXRa 90nM:30nM, anti-RXR (NR concentration 90 nM, RXRa partner concentration 30 nM)
# In short: as §1
# [11] = tested on: PPARg:RXRa DBDmut IVT, anti-RXR (DBD mutation: RXRa K156A/R161A, NR concentration 270 nM, RXRa partner concentration 90 nM)
# In short: as §1
# [12] = tested on: PPARg:RXRa IVT, anti-PPARg (NR concentration 270 nM, RXRa partner concentration 90 nM)
# In short: as §1
# [13] = tested on: PPARg DBDmut:RXRa IVT, anti-PPARg (DBD mutation: PPARg1 K132A/R137A, NR concentration 270 nM, RXRa partner concentration 90 nM)
# In short: as §1
# [14] = tested on: PPARg DBDmut IVT, anti-PPARg (DBD mutation: PPARg1 K132A/R137A, NR concentration 270 nM)
# In short: as §1
# [15] = tested on: PPARg homodimer (NR concentration 180 nM)
# In short: as §1
# [16] = tested on: PXR:RXRa (NR concentration 270 nM, RXRa partner concentration 90 nM)
# In short: as §1
# [17] = tested on: PXR homodimer (NR concentration 270 nM)
# In short: as §1
# [18] = tested on: RARa:RXR (NR concentration 270 nM, RXRa partner concentration 90 nM)
# In short: as §1
# [19] = tested on: RARa homodimer (NR concentration 270 nM)
# In short: as §1
# [20] = tested on: RARb:RXRa (NR concentration 270 nM, RXRa partner concentration 90 nM)
# In short: as §1
Sequence,PBM binding z-score [1],PBM binding z-score [2],PBM binding z-score [3],PBM binding z-score [4],PBM binding z-score [5],PBM binding z-score [6],PBM binding z-score [7],PBM binding z-score [8],PBM binding z-score [9],PBM binding z-score [10],PBM binding z-score [11],PBM binding z-score [12],PBM binding z-score [13],PBM binding z-score [14],PBM binding z-score [15],PBM binding z-score [16],PBM binding z-score [17],PBM binding z-score [18],PBM binding z-score [19],PBM binding z-score [20]
CCTTACGGGTCACGCGGTTATAGCACGACGAGCG,6.26,4.51,0.11,3.64,0.0354,5.65,6.07,6.24,2.58,4.96,4.11,4.96,0.683,0.817,1.05,3.53,-0.0866,4.59,0.82,4.33
TCTTGTAGATCTAGCAGGTTAAGAAAGCCTGAGT,0.335,0.398,-0.285,0.453,-0.499,0.695,-0.571,1.22,2.48,1.86,1.5,0.0743,0.126,0.6,-0.214,0.527,0.101,0.57,0.175,0.0972
CGAACTAGGTCAGAACAGGACAGTGATGGATGAT,1.29,0.678,0.233,0.327,-0.482,2.91,5.11,4.36,2,3.37,6.82,7.04,3.7,2.44,1.38,0.583,0.0168,1.39,0.336,2.66
ACAGACAGGAGATGAAGGTAACTCAGGCTATCAT,0.323,0.193,0.173,0.229,0.489,0.00739,0.816,0.278,0.594,0.135,-0.00945,-0.0699,1.32,0.405,0.572,0.128,0.841,0.204,0.797,0.539
CAAACTAGGTCAAAGGTCATAGTCGAGCCAACCA,7.9,6.85,5.6,6.78,2.18,7.62,14,11.2,12.9,13.1,8.7,9.39,3.36,4.08,5.55,7.06,1.04,8.82,2.53,5.59
CCGATTGGGGCAAGGTTACCATAACGCACAGCCA,0.189,0.481,-0.246,0.649,-1.05,1.28,1.44,1.49,0.0472,0.943,1.32,1.29,-0.839,-0.45,0.0331,0.36,-0.458,0.793,-0.365,1.67
